High-throughput results from PubChem BioAssay.
NPR1 antag: antagonists of human natriuretic peptide receptor Npr1. HEK293 hNpr1 GloSensor cGMP, ANP-stimulated luminescence. AID 1347048. 1.6% of 76,000 active. P16066. Potency, µM (series often up to 46.3 µM), hits mostly inhibitors; calls by dose curve; also: nearly all actives have a fitted effect of over 60% in size
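HEK293 cells stably expressing human Npr1 and cGMP GloSensor pGS-40F, loaded 2 h with 2% GloSensor reagent, given compound 30 min at room temperature. Luminescence read before and 20 min after 0.1 nM hNppA.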
HEK293 tox: kills HEK 293 cells; HEK 293 viability, ATP luminescence (CellTiter-Glo), 48-72 h; Potency, µM (series often up to 115 µM), most hits filed as inhibitors; 6.6% of 94,000 active; also: nearly all actives have a fitted effect of over 60% in size
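ATP-coupled CellTiter-Glo luminescence served as viability read-out, recorded 10 min after reagent addition at room temperature. HEK 293 cells, 250 cells/well, had been incubated with pintool-transferred compound for 48 or 72 hr at 37 degree Celsius.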
NIH3T3 tox: NIH 3T3 cell cytotoxicity; NIH 3T3 viability, CellTiter-Glo ATP luminescence, 48-72 h; Potency, µM (doses to about 96.7 µM), hits mostly inhibitors; 4.3% of 94,000 active; also: nearly all actives have a fitted effect of over 55% in size
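Mouse fibroblast NIH 3T3 cells, 400 per well, received compound via pintool and were incubated for 48 or 72 hr prior to CellTiter-Glo ATP luminescence measurement.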
FLuc inh: Photinus pyralis luciferase inhibition. purified P. pyralis luciferase, luminescence, biochemical. AID 1347043. Potency, µM (highest dose often 115 µM), usual class: inhibitors. 2.5% of 76,000 active. P08659; also: nearly all actives have a fitted effect of over 65% in size
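Purified 10nM P. pyralis luciferase with 10uM D-luciferin and 10uM ATP in 50mM Tris acetate pH 7.5, 10mM Mg acetate, 0.01% Tween-20, 0.05% BSA. qHTS titration; luminescence read by CCD imager.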
Each line names hits and unclear results; the compound was inactive in the other large screens. This is a sample that favours compounds with a hit; in the whole collection about 11% have one here. Unless noted, calls follow the shape of the dose curve; as a rule, active = well fitted curve in the direction sought with a large enough effect; inconclusive = small, poorly fitted or top-dose-only effect, or another doubt; inactive = no such curve, though single readings can be large; an effect the other way counts as inactive or inconclusive.

Cc1noc2c(NC3CCC(O)CC3)cc(-c3cccs3)nc12 (centres undefined)	HEK293 tox inconclusive, NIH3T3 tox 28.2µM
Cc1cnc(-c2ccccc2)n1C1CCCN(C(=O)COc2ccc(F)cc2)C1 (centres undefined)	HEK293 tox inconclusive
COCCC(=O)N1CCC(Oc2nccnc2N2CCc3ccccc32)C1 (centres undefined)	HEK293 tox inconclusive, FLuc inh inconclusive
COc1cccc(CN2CCc3c(cc(C(=O)Nc4ccccc4)n3C)C2)c1	HEK293 tox 44.7µM, NIH3T3 tox inconclusive, FLuc inh 15.8µM
COc1cccc(-c2nc3cc4c(cc3cc2CN2CCSCC2)OCO4)c1OC	HEK293 tox 22µM, NIH3T3 tox inconclusive
CNC(=O)c1cccc(-c2cnc3[nH]cc(CC(=O)NC4CCC4)c3c2)c1	HEK293 tox inconclusive, NIH3T3 tox 40µM, FLuc inh inconclusive
O=C(Nc1cccc(C(F)(F)F)c1)c1nc2c(o1)CCN(Cc1ccc(F)cc1)CC2	HEK293 tox 28µM, NIH3T3 tox 28µM
CC1CCN(C(=O)C[C@@H]2c3nc(NC(=O)c4c(F)cccc4F)sc3C[C@@H]3[C@](C)(CO)[C@H](O)CC[C@]32C)CC1	HEK293 tox inconclusive, NIH3T3 tox inconclusive
COCC(=O)Nc1ccc(-c2noc([C@@H]3CCCN3Cc3cc4ccccc4o3)n2)cn1	HEK293 tox 71µM, NIH3T3 tox inconclusive
O=C(Nc1ccccc1Cl)N1CCC(n2cc(C3CCCC3)nn2)CC1	HEK293 tox inconclusive
COc1cccc(CNC(=O)C2CCN(c3nc4ncccc4o3)CC2)c1	none (no result: NPR1 antag, FLuc inh)
CN(C)c1cccc(-c2cc(-c3cn[nH]c3)c3cncn3c2)c1	HEK293 tox inconclusive, NIH3T3 tox 14.1µM, FLuc inh inconclusive
O=C1N(Cc2cccnc2)C(=O)C2(CCN(Cc3cc(F)ccc3F)CC2)N1CCc1ccccc1	HEK293 tox 39.8µM, NIH3T3 tox inconclusive
CCCNC(=O)N1CCOC[C@H](Oc2ccccc2)C1	none
CCc1cccc(NC(=O)c2ccc3c(c2)N(C)C2CCCCN2C3=O)c1 (centres undefined)	HEK293 tox inconclusive, NIH3T3 tox inconclusive, FLuc inh inconclusive
O=C(c1ccccc1Cl)N1CCN(c2nccc(Nc3ccccc3Cl)n2)CC1	HEK293 tox 44.7µM, NIH3T3 tox inconclusive (no result: NPR1 antag, FLuc inh)
COc1ccccc1-c1ccc2ncc(Nc3ccnc(N4CCOCC4)c3)n2n1	HEK293 tox inconclusive, NIH3T3 tox inconclusive
CC1Oc2ccc(NC(=O)c3ccccc3Cl)cc2CN(Cc2ccc(F)cc2)C1=O (centres undefined)	HEK293 tox 40µM, NIH3T3 tox inconclusive
Cc1ncsc1CN1CCC(N2C(=O)C(OCC3CC3)C23CCCCC3)CC1 (centres undefined)	HEK293 tox inconclusive
CC(C)NC(=O)C1CCCN1C(=O)c1cccc(-c2ccccn2)c1 (centres undefined)	none (no result: NPR1 antag, FLuc inh)
O=C(c1ccccc1)N1CCN(C(=O)c2nnn3c2COC(c2ccc(Cl)cc2)C3)CC1 (centres undefined)	HEK293 tox inconclusive
Cn1ccc(C(=O)N2CCC3(CC2)OC(=O)N(Cc2ccccc2C#N)C3(C)c2ccccc2)n1 (centres undefined)	NIH3T3 tox inconclusive
CN(C)C[C@@H]1CN(S(C)(=O)=O)C[C@H]1NC(=O)c1c(F)cccc1Cl	FLuc inh 39.8µM
OCC1(CCCc2ccccc2)CCN(Cc2ccc(-n3cccn3)cc2)CC1	NPR1 antag inconclusive, HEK293 tox inconclusive, NIH3T3 tox 40µM
O=C(NCCCc1ccccc1)c1n[nH]c2c1CN(C(=O)c1cccc(Cl)c1)CC2	HEK293 tox inconclusive, NIH3T3 tox 35µM (no result: NPR1 antag, FLuc inh)
O=C(Cc1cccnc1)N1CC(Oc2ccccc2-c2nc(-c3cnccn3)no2)C1	none (no result: NPR1 antag, FLuc inh)
CC(C)NC(=O)N[C@H]1CCN2C(=O)c3cc(-c4ccc(Cl)cc4)ccc3NC(=O)[C@H]12	none
Cc1ccc(C(=O)NC2CCN(C(=O)c3ccc(-c4ncccc4C#N)cc3)CC2)cc1	HEK293 tox inconclusive (no result: NPR1 antag, FLuc inh)
c1ccc(Nc2cc3c(cn2)CN(Cc2ncc[nH]2)CCN3)cc1	HEK293 tox inconclusive, NIH3T3 tox inconclusive, FLuc inh 17.8µM
O[C@@H]1C[C@@H](c2nc(-c3ccc4c(c3)OCO4)no2)N(C2CCOCC2)C1	none
CCN1CCCCC12Cc1ccccc1CN(C(C)=O)C2 (centres undefined)	none (no result: NPR1 antag, FLuc inh)
CN(Cc1cccnc1)C(=O)CCC[C@H]1NC[C@@H]2C[C@H]1CN(Cc1ccccc1)C2	none
COc1ccccc1-c1[nH]nc2ncc(-c3ccccc3C)nc12	HEK293 tox 50µM, NIH3T3 tox 50µM
c1ccc(CN2CCNc3cnc(-c4ccc(N5CCOCC5)cc4)cc3C2)cc1	NPR1 antag 28.2µM, HEK293 tox 50.1µM, NIH3T3 tox inconclusive, FLuc inh 20µM
O=C(CNC(=O)c1ccc(-c2cnc3ccccc3c2)cc1)NCc1ccccc1Cl	HEK293 tox inconclusive (no result: NPR1 antag, FLuc inh)
Cc1ccc(Nc2ccnc(N3CCCC(C(=O)N4CCN(c5ncccn5)CC4)C3)n2)cc1 (centres undefined)	HEK293 tox 20µM, NIH3T3 tox inconclusive (no result: NPR1 antag, FLuc inh)
Cc1ccc(-c2cc(N3CCCN(C(=O)c4sccc4C)CC3)n[nH]2)cc1C	HEK293 tox inconclusive, NIH3T3 tox inconclusive, FLuc inh inconclusive
O=C(Nc1ccc(OC(F)(F)F)cc1)N1CCOC[C@H](Oc2ccccc2)C1	NPR1 antag inconclusive, HEK293 tox 56µM, NIH3T3 tox 32µM
O=C(NC1CCNCC1)c1cc(C2CC2)nc2c1c(C1CCCN1)nn2-c1ccccc1 (centres undefined)	HEK293 tox 45µM, NIH3T3 tox 22µM (no result: NPR1 antag, FLuc inh)
COCC(=O)N1CCCC1C(=O)N1CCC(c2ccccc2)CC1 (centres undefined)	none (no result: NPR1 antag, FLuc inh)
CCCC(=O)N1CCN(c2ccnc3ccnn23)CC1	none (no result: NPR1 antag, FLuc inh)
O=[S+]([O-])(Nc1nncs1)c1ccc2c(c1)OCCN(Cc1cccs1)C2	NIH3T3 tox 25µM
Cc1ccc(Cn2cc(-c3ccncc3)cc2C(=O)NC2CC2)cc1	HEK293 tox inconclusive, NIH3T3 tox inconclusive, FLuc inh 44.7µM
CN(C)C(=O)C1CCc2nnc(-c3cccc(C(F)(F)F)c3)n21 (centres undefined)	none (no result: NPR1 antag, FLuc inh)
CNC(=O)c1cccc(-c2cnc(Nc3ccncc3)c3c2CCO3)c1	HEK293 tox inconclusive, NIH3T3 tox inconclusive
COc1cccc(C(=O)N2CCc3[nH]nc(C(=O)NCCCc4ccccc4)c3C2)c1	HEK293 tox inconclusive, NIH3T3 tox 32µM
CC(C)C[C@@H]1N[C@H](C(=O)NCCN(C)C)Cc2c[nH]c3cccc1c23	HEK293 tox 100µM, NIH3T3 tox 56µM
O=C(NCc1ccccc1)c1cn(C2CN(C(=O)Nc3ccc4c(c3)OCCO4)C2)nn1	HEK293 tox 35.5µM, NIH3T3 tox inconclusive, FLuc inh inconclusive
O=C(NCc1ccccc1)c1cnc2n1CCN(Cc1ccccc1F)CC2	HEK293 tox 28µM, NIH3T3 tox inconclusive
